TDP1 cell CPT: DT40-hTDP1 cell growth loss with CPT; chicken DT40 Tdp1-/-;hTDP1 cells + 20 nM CPT, ATP luminescence, 48 h; Potency, µM (highest dose often 46.2 µM), for the others: top-dose activity change, negative = growth inhibition, actives largely listed as inhibitors; 420,000 tested, 12% active; note: % is set by controls: 0 for no effect and ±100 for the full control effect; nearly all actives have a fitted effect of over 55% in size
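Cell growth measured by CellTiter-Glo luminescence after a minimum 48 h, 37 C compound exposure with 20 nM CPT in Tdp1-knockout DT40 cells stably expressing hTDP1, seeded 400/well; qHTS titration format.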
HT1080 IDH1KD tx: kills HT-1080 cells with IDH1 knockdown; HT-1080 IDH1 knockdown viability, ATP luminescence, 48 h; Potency, µM (doses to about 46.1 µM), inactives show at the top dose activity, negative = toxicity, most hits filed as cytotoxic; 360,000 tested, 2% active;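 note: 0% = DMSO wells and -100% = cell-free medium wells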
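After a 2 h attachment period, IDH1KD HT-1080 cells took pin-transferred compound for 48 h at 37 °C; ATP-based luminescence after 10 min room-temperature reagent incubation reported viability.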
TGFb inhibitor: TGF-b pathway inhibition. Potency, µM (top dose mostly 46.1 µM), without a hit: at the highest dose activity, negative = inhibition, usual class: inhibitors. AID 588855. HepG2 CAGA-GFP TGF-b/SMAD3 reporter, GFP fluorescence, 18 h; TGF-beta stimulated, 500 pg/mL final. 410,000 tested, 1.2% active; note: % is set by controls: 0 for no effect and ±100 for the full control effect; nearly all actives have a fitted effect of over 65% in size
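Per well, imaged GFP fluorescence of HEPG2 CAGA-GFP cells gives the signal; cells get compound, then TGF-beta (500 pg/mL final), 18 h at 37 degrees C; %Activity versus -TGF-beta and +DMSO controls.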
HT1080NT lethal: kills 2HG-producing HT-1080-NT fibrosarcoma cells; HT-1080-NT fibrosarcoma viability, CellTiter-Glo ATP luminescence, 48 h; Potency, µM (doses to about 46.1 µM), without a hit: at the highest dose activity, negative = less viability, most hits filed as cytotoxic; 360,000 tested, 1.6% active; AID 686970;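 note: NT is the 2HG producing partner of a matched IDH1 knockdown line; 0% = DMSO-treated cells and -100% = media-only wells without cells; nearly all actives have a fitted effect of over 55% in size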
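Viability of the 2HG-overproducing fibrosarcoma line after 48 hours of compound exposure at 37 degrees C was determined by luminescence with CellTiter-Glo, and concentration-effect curves were then fitted and categorized.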
TDP1 cell noCPT: qHTS for Inhibitors of human tyrosyl-DNA phosphodiesterase 1 (TDP1): qHTS in cells in absence of CPT; DT40 Tdp1-/- hTDP1 cells, no CPT, ATP luminescence, 48 h; Potency, µM (doses to about 46.2 µM), inactives show top-dose activity change, negative = growth inhibition, hits mostly inhibitors; 420,000 tested, 15% active; AID 686978, 2013; note: % is set by controls: 0 for no effect and ±100 for the full control effect; nearly all actives have a fitted effect of over 55% in size
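Growth of hTDP1-complemented DT40 Tdp1-knockout cells is measured by ATP luminescence after at least 48 hr compound exposure at 37 °C, with DMSO substituting for the 20 nM CPT used in the parallel screen.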
HepG2 viability: kills HepG2 cells in TGF-b inhibitor counter-screen; HepG2 CAGA-GFP viability, ATP luminescence, 18 h; Potency, µM (top dose mostly 46.1 µM), for inactives: at the top dose activity change, negative = cytotoxicity, actives largely listed as cytotoxic; 410,000 tested, 0.76% active; AID 588856
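HepG2 CAGA-GFP cells (1000/well, DMEM with 1% FBS) received compound, then TGF-beta at 500 pg/mL final, and were incubated 18 hours at 37 degrees C. Viability was read by CellTiter-Glo luminescence. Media-only wells were set as complete cell-killing and DMSO as no toxicity.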
Numbers without * were called inactive; ? = inconclusive; . = no result given; ! = not confirmed by another sample; [ ] = another dose, or the depositor's remark. In the library only some 17% were active in any assay of this set; here they are far more common. Calls come from the whole dose curve; as a rule, active = well fitted curve in the direction sought with a large enough effect; inconclusive = small, poorly fitted or top-dose-only effect, or another doubt; inactive = no such curve, though single readings can be large; an effect the other way counts as inactive or inconclusive. Potency is the fitted concentration of half-maximal effect.

SMILES | TDP1 cell CPT | HT1080 IDH1KD tx | TGFb inhibitor | HT1080NT lethal | TDP1 cell noCPT | HepG2 viability
COC(=O)C1=C(c2ccc(-c3ccccc3)c(F)c2)C[C@@H]2CC[C@H]1N2C(=O)N1CCOCC1 | 1.2µM* | -6% | -21% | -8% | 1.3µM* | -12%
CC(C)CN1C(=S)SC(C)(C)C1n1oc(=O)n(-c2ccc(Cl)cc2)c1=O (configuration not stated) | ? | ? | ? | ? | -27% | -34%
CCOC(=O)C1(c2ccccc2)CCN(CCC(C#N)(c2ccccc2)c2ccccc2)CC1 | 13µM* | ? | -13% | -30% | 6.5µM* | -13%
O=C(Cn1c(=O)oc2cc(S(=O)(=O)NCc3ccccc3)ccc21)Nc1ccc(F)c(Cl)c1 | ? | . | 0% | . | ? | -57%
Oc1c(C(Nc2cccnc2)c2ccccc2F)ccc2cccnc12 (configuration not stated) | ? | . | ? | . | ? | -10%
Cc1ccsc1/C=C1\C(=O)NC(=S)N(C)C1=O | 5.8µM* | -2% | ? | 0% | 3.3µM* | -56%
C[C@]12CCC(=O)C=C1CCc1ccc(O)cc12 | -5% | . | . | . | -19% | .
CSCc1nnc2n1-c1ccc(Cl)cc1C(c1ccccc1)=NC2 | -23% | -10% | ? | -2% | ? | -37%
C=C(C)[C@@H]1CC[C@]2(C(=O)O)CC[C@]3(C)[C@H](CC[C@@H]4[C@@]5(C)CC[C@H](O)C(C)(C)[C@@H]5CC[C@]43C)[C@@H]12 | 5.8µM* | 2% | -8% | 19% | 3.7µM* | -9%
O=C(NCc1ccc(C(=O)N2CCC3(CC2)OCCO3)cc1)c1cccc(Br)c1 | ? | 11% | -17% | 6% | -28% | -13%
CCC(=O)N1CCN(c2cc3c(cc2F)c(=O)c(C(=O)O)cn3CC)CC1 | -14% | 24% | 2% | ? | -12% | 13%
CCOc1ccc(S(=O)(=O)N2CCC(C(=O)N3CCOCC3)CC2)cc1C | -8% | 1% | ? | 2% | -10% | 0%
O=C1C2CCN(CC2)C1Cc1ccccc1O (configuration not stated) | -3% | 9% | 0% | ? | -22% | 16%
CCOC(=O)C1(c2ccccc2)CCN(CCC(=O)Nc2ccc(OC)cc2)CC1 | ? | -9% | -8% | -12% | ? | -20%
OC[C@H]1OC(O)C[C@@H](O)[C@@H]1O (some centres not stated) | 3% | 17% | -16% | ? | 5% | -1%
N#Cc1c(Cl)nc(Cl)c2c1CCN(Cc1ccccc1)C2 | ? | ? | -4% | 0% | 16µM* | -18%
Cc1ccccc1-c1nn2c(=O)cc(CN3CCN(C(=O)COc4ccccc4Cl)CC3)nc2s1 | 18µM* | . | ? | . | 8.2µM* | -15%
CCC(CO)NC(=O)C1C=C2c3cccc4[nH]cc(c34)CC2N(C)C1 (configuration not stated) | -7% | -7% | 5% | 12% | -14% | 13%
O=C(NCc1cccnc1)c1ccc(-c2ccc(F)c(F)c2)c2ccoc12 | 5.8µM* | ? | -1% | ? | 4.6µM* | -25%
Cc1cccc(C)c1-n1nnnc1C(C1CC1)N1CCC(n2c(=O)[nH]c3ccccc32)CC1 (configuration not stated) | ? | 5% | -2% | 7% | ? | -19%
CCCCCn1c(=O)c(C(=O)Nc2nc(CC(=O)OCC)cs2)c(O)c2ccccc21 | 4.1µM* | 8% | 1% | 11% | 4.6µM* | 10%
COc1ccccc1OP(=O)(Nc1ccc(Br)cc1)Oc1ccccc1OC | ? | -12% | 16µM* | 2% | ? | -79%
COC(=O)CC1Oc2ccc(C)cc2-n2cc(-c3ccc(F)cc3)nc21 (configuration not stated) | 18µM* | . | 5% | . | 9.2µM* | -10%
CC1CCN(CCc2nc3ccccc3[nH]2)CC1 | 19% | 14% | 0% | 0% | -2% | 0%
COc1ccc(C2NCc3ccc4c(c3-n3cccc32)OCO4)cc1O (configuration not stated) | 4.1µM* | 1.8µM* | ? | ? | 4.6µM* | 0%
SMILES | TDP1 cell CPT | HT1080 IDH1KD tx | TGFb inhibitor | HT1080NT lethal | TDP1 cell noCPT | HepG2 viability
CCOc1ccc(CCNC(=O)c2cc3c(-c4cccc(OC)c4)nn(C)c3s2)cc1OCC | ? | . | -23% | . | 18µM* | -24%
Cc1nnc2n1-c1ccc(Cl)cc1C(c1ccccc1Cl)=NC2 | -3% | . | . | . | -3% | .
O=C(Nc1ccc2nc(SCC(=O)N3CCOCC3)sc2c1)c1ccc(Cl)cc1 | ? | . | ? | . | 7.3µM* | -24%
COc1ccc(Cl)cc1NC(=O)CN1C(=O)CN=C(c2ccccc2)c2cc(Cl)ccc21 | ? | . | ? | . | 15µM* | -24%
Nc1ccc(-c2ccccc2)cc1 | -16% | . | 14% | . | -10% | 1%
N#Cc1c(Cl)cccc1Cl | -7% | . | . | . | -2% | .
CC(=NCc1ccco1)c1c(C)[nH]n(-c2nc3ccccc3s2)c1=O | -30% | ? | -4% | ? | ? | -54%
COc1ccc(NP(=O)(Oc2ccc(Cl)cc2)Oc2ccc(Cl)cc2)cc1OC | 18µM* | ? | 20µM* | ? | 26µM* | -47%
Cc1ccc(C)c(N2CCN(C(=O)CCNS(=O)(=O)c3ccc4c(c3)oc(=O)n4C)CC2)c1 | ? | -2% | -5% | -16% | ? | -3%
CC1(C)NC(=S)C(C)(C)N1N=O | 8% | 1% | -4% | 1% | -2% | -2%
O=C(c1cc2ccccn2n1)N1CCC2(CC1)OCCO2 | -7% | 14% | -15% | -2% | -11% | 4%
CCOC(=O)c1cnc2c(ccc3ccccc32)c1Nc1ccc(C(C)=O)cc1 | ? | . | 15% | . | 23µM* | -3%
Cc1cc2c(cc(C(=O)N3CCC(C(=O)NC4CCCC4)CC3)n2Cc2c(F)cccc2Cl)o1 | 18µM* | 3% | ? | 1% | 23µM* | -22%
